In PubChem BioAssay AID463173 (ICCB-Longwood Screening Facility, Harvard Medical School, 2010):
The whole screen tested about 52,000 compounds, of which about 4,300 (8.3%) were called active. For the sample, actives were picked, then their nearest neighbours and some compounds at random. Values without a mark were called inactive. No stated cut-off is given here; in the data, active means survival mostly below about 52% (no sharp cut-off); inactive means mostly above about 56%.

Each molecule was assayed on DeltatarO mutant (assay: S. aureus survival, RN4220 and DeltatarO strains – OD600, teichoic acid synthesis inhibitors, primary screen (AID 463173)). Conditions: S. aureus RN4220 wild type/DeltatarO growth, OD600, 18 h, active compounds read low, screened at 18.75 µg/mL (by protocol).
Molecule `CC(NC(=O)c1cc(-c2ccc(Cl)cc2)on1)c1ccccc1` (stereo not given) has a survival of 142%. In the case of `CC(C)(C)c1ccc(C(=O)N2CCC(C(=O)O)CC2)cc1`, the survival is reported as 68%. `Cn1c2ccccc2c2nnc(SCC(N)=O)nc21` was tested, and the survival was 76%. `Nc1nn(-c2ccccc2)nc1C(=O)OCc1ccc(Cl)cc1` was tested, and the survival was 44% (active). For `COC(=O)c1cc2occc2n1Cc1nc(-c2ccccc2F)oc1C`, the survival was 102%. With `COc1ccc(-n2cnc3cc(C(=O)NC4CCCCCC4)ccc32)cc1` the survival was 117%. Molecule `CCC(C)NC(=O)c1cc2cc(S(=O)(=O)N3CCCCC3)ccc2n1C` (stereo not given) has a survival of 55%. `Cc1ccc(Nc2nc3ccc(C(=O)c4ccccc4)cc3n3c(C)nnc23)c(C)c1` showed a survival of 105%. Work on `CCC(=O)Nc1ccc2nc(SCc3ccccc3)sc2c1` yielded a survival of 76%. Work on `CC(C)=NNC(=O)CNc1ccccc1Cl` yielded a survival of 79%. In the case of `O=C(CNS(=O)(=O)c1ccc(Br)s1)N1CCN(c2ccccc2F)CC1`, the survival is reported as 36% (active). For `COc1ccc(C2C(C(=O)Nc3cccnc3)=C(C)Nc3nc(-c4ccc(OC)c(OC)c4)nn32)cc1` (stereo not given), the survival was 150%. Molecule `CCc1nnc(SCc2c(F)cccc2Cl)c2cc3sccc3n12` has a survival of 94%. With `Cc1cc2c(cc1NC(=O)c1ccccc1Cl)n(C)c(=O)c(=O)n2C` the survival was 79%. In the case of `CCn1c(CN2CCCCC2)nc2cc(NC(=O)c3cc(OC)c(OC)c(OC)c3)ccc21`, the survival is reported as 87%. `CCCN(CCC)c1cc(C)nc2nc(-c3ccc(C(C)(C)C)cc3)nn12` was tested, and the survival was 103%. `CC(=O)c1cccc(NC(=O)C2=CC(c3ccc4c(c3)OCO4)=NS(=O)(=O)N2C)c1` was tested, and the survival was 72%. For `CC1CCN(C(=O)C(C)Sc2nnc3c(n2)[nH]c2ccccc23)CC1` (stereo not given), the survival was 102%. Molecule `COC(=O)c1c(SC)nc2ccccc2c1OCc1ccccc1C` has a survival of 105%. For `CC(NC(=O)c1ccc(Cn2c(=O)c3cccn3c3cccnc32)cc1)c1ccccc1` (stereo not given), the survival was 101%. Work on `CCCSc1ncc(Cl)c(C(=O)Nc2c(C(=O)Nc3ccc(OC)cc3)oc3ccccc23)n1` yielded a survival of 68%. `Cc1cc(C)c(S(=O)(=O)Nc2nnc(C(F)(F)F)s2)c(C)c1` was tested, and the survival was 36% (active). For `Cc1ccc(N(CC(C)C)S(=O)(=O)c2nnc(NC(=O)c3ccco3)s2)cc1`, the survival was 44% (active). In the case of `CCOC(=O)c1ccc(NC(=O)C2CCCN(c3ccc(Sc4ccc(C)cc4)nn3)C2)cc1` (stereo not given), the survival is reported as 43%. `O=C(Cc1ccccc1)Nc1c(C(=O)N2CCN(c3ccc(F)cc3)CC2)oc2ccccc12` was tested, and the survival was 49%. `Cc1cc(C)n(C2CC(=O)N(N(C)C)C2=O)n1` (stereo not given) was tested, and the survival was 92%. With `COC(=O)c1cc2sc(C)cc2n1Cc1cccc(OC)c1` the survival was 1% (active). `CC(C)(C)C1CCc2c(sc(NC(=O)c3ccccc3F)c2C(=O)N2CCCCC2)C1` (stereo not given) was tested, and the survival was -5% (active). With `Cc1ccc(NC(=O)C2CCN(S(=O)(=O)c3cccs3)CC2)cc1` the survival was 40% (active). In the case of `Cc1ccc(-c2ccc(CCC(=O)O)n2-c2cccc(C)c2C)cc1`, the survival is reported as 34% (active). With `Cc1cccc(CNC(=O)CCn2c(=O)c3cccn3c3ccc(F)cc32)c1` the survival was 92%. `Cc1oc2ncnc(N3CCOCC3)c2c1C(=O)N1CCN(c2cccc(C(F)(F)F)c2)CC1` was tested, and the survival was -5% (active). Molecule `COc1ccc(CCCc2nnc(SCC(=O)Nc3ccc(OC)cc3)o2)cc1` has a survival of 65%. `CCCCCOC(=O)CSc1ncnc2c1sc1nc(N3CCOCC3)c3c(c12)CCCC3` was tested, and the survival was 71%. `Cc1cc(C)cc(NS(=O)(=O)c2ccc3[nH]cc(C(=O)N4CCCCCC4)c(=O)c3c2)c1` showed a survival of 85%. Work on `CCOC(=O)C1CCN(C(c2ccc(OCC)cc2)c2c(O)cc(C)n(CCOC)c2=O)CC1` (stereo not given) yielded a survival of 67%. Work on `COCCNc1nc(NCc2ccccc2OC)c2cnn(C)c2n1` yielded a survival of 69%. In the case of `CCN1CCSc2ccc(C(=O)NCc3cccc(Br)c3)cc21`, the survival is reported as 46% (active). `O=C(NCCc1ccccc1)C(=O)NCC(c1cccnc1)N1CCN(c2ccccc2)CC1` (stereo not given) was tested, and the survival was 51%. For `Cc1ccc(/C=C/c2onc(C)c2S(=O)(=O)N2CCC(C(=O)N3CCN(c4cccc(C)c4)C(C)C3)CC2)cc1` (stereo not given), the survival was 67%. Molecule `CCN(CC)c1ccc(NC(=O)CCc2c(C)nc3ncnn3c2C)c(C)c1` has a survival of 115%. In the case of `COc1ccccc1-c1noc(-c2ccc(NCc3cccnc3)c([N+](=O)[O-])c2)n1`, the survival is reported as 47%. In the case of `COC(=O)CN1C(=O)CSc2ccc(S(=O)(=O)Nc3cccc(C)c3)cc21`, the survival is reported as 101%. In the case of `Cc1cc(C)c(NC(=O)Cn2nnc(S(=O)(=O)c3ccc(C)c(C)c3)c2N)c(C)c1`, the survival is reported as 96%. In the case of `COc1ccc(OCc2ccc(-c3nc(C#N)c(NCc4ccccc4)o3)o2)cc1`, the survival is reported as 78%. `CCOc1ccc(CC(=O)Nc2c(C(=O)c3ccc(C)cc3)oc3ccccc23)cc1OCC` showed a survival of 52%. `Cc1ccc(NC(=O)c2c(C)oc3ccc(O)c(CN4CCCC4)c23)c(C)c1` showed a survival of 67%. In the case of `O=C1Nc2ccccc2C1=Nc1ccc(Br)cc1`, the survival is reported as 74%. `Cc1ccc(NC(=O)CSc2nc(C)cc(C)c2C(=O)Nc2cccc(C)c2)cc1` was tested, and the survival was 49%. Work on `Cc1ccc(S(=O)(=O)Nc2ccc3c(c2)CCCN3C(=O)c2cccs2)cc1C` yielded a survival of 70%. With `Cn1nnnc1SCCNCc1ccc(OCc2ccc(Cl)cc2)cc1` the survival was 68%. `O=C(C1CC1)N1CCc2cc(Br)cc(S(=O)(=O)N3CCN(c4cccc(Cl)c4)CC3)c21` was tested, and the survival was 62%. `COc1cccc(C(=O)Nc2nnc(S(=O)(=O)N3CCCC3)s2)c1` was tested, and the survival was 33% (active). Molecule `Cc1ccc(S(=O)(=O)NCc2nc(-c3cccc(C)c3)no2)cc1` has a survival of 100%. Work on `CCOc1ccc(Cn2c(-c3ccc(OCC)c(OC)c3)nc3ccccc32)cc1OC` yielded a survival of 79%. Molecule `Cc1cc(C)c2c(=O)[nH]c(SCC(=O)NCCc3ccccc3)nc2n1` has a survival of 61%. `Cc1cc(OC(C)C(=O)N2CCC(c3nc4ccccc4o3)CC2)ccc1Cl` (stereo not given) showed a survival of 57%. In the case of `CCc1ccc(OCC(=O)NC(Cc2c[nH]c3ccccc23)C(=O)O)cc1` (stereo not given), the survival is reported as 40% (active). `Cc1ccc(CNC(=O)c2ccc3c(c2)N(Cc2cccc(Cl)c2)C(=O)CS3)cc1` was tested, and the survival was 40% (active). In the case of `Cc1ccc(-c2nc3cc(C(C)C)ccc3o2)cc1NC(=O)c1cc([N+](=O)[O-])ccc1N1CCOCC1`, the survival is reported as 62%. For `Cc1ccc(Nc2c(-c3ccc(C)s3)nc3ncccn23)cc1`, the survival was 9% (active). `CCC1CN(C(=O)NCc2ccccc2)c2cc(C)ccc2O1` (stereo not given) gave a survival of 51%. With `CC(=O)c1cccc(NC(=O)c2ccc3nc(Cc4ccccc4)oc3c2)c1` the survival was 63%. With `CS(=O)(=O)N(CC(=O)O)c1ccc(Cl)cc1` the survival was 105%. `NC1CCC(c2ccccc2)CC1` (stereo not given) gave a survival of 78%. For `N#C/C(=C/c1ccc(Cl)cc1Cl)c1nc2ccccc2c(=O)[nH]1`, the survival was 70%. With `CCN(CC)S(=O)(=O)c1ccc2c(c1)c(=O)c(C(=O)NCCc1ccccc1)cn2C` the survival was 85%. `Cc1ccc(-n2nnnc2CNC(=O)c2ccc(F)cc2)cc1C` showed a survival of 106%. For `COc1ccccc1-c1nc2c(c(SCC(=O)Nc3ccccc3F)n1)Cc1c(CO)cnc(C)c1O2`, the survival was 88%. `Cc1cc(C)c2c(CC(=O)Nc3ccc(S(=O)(=O)Nc4ncccn4)cc3)coc2c1` was tested, and the survival was 83%. In the case of `CC(=O)Nc1ccc(S(=O)(=O)Nc2cccc(-c3ccc(N4CCCCCC4)nn3)c2)cc1`, the survival is reported as 83%. With `CCS(=O)(=O)c1nc(S(=O)(=O)c2ccc(C)cc2)c(NCCCOC)s1` the survival was 97%. In the case of `O=C(NCCCN1CCN(c2ccccc2F)CC1)c1ccc2nc(CCc3ccccc3)oc2c1`, the survival is reported as 87%. In the case of `CCc1ccc(C2c3c(-c4ccccc4O)n[nH]c3C(=O)N2Cc2ccncc2)cc1` (stereo not given), the survival is reported as 22% (active). `O=C1CC(c2ccccc2)Cc2[nH]c(=O)c(C(=O)Nc3ccc(OC(F)(F)F)cc3)cc21` (stereo not given) showed a survival of 163%. `Cc1ccccc1NC(=O)C(=O)NCC1(c2ccccc2)CCCC1` gave a survival of 73%. With `CCOC(=O)c1c(S(=O)(=O)N2CCCC(C(=O)N(C)Cc3ccccc3)C2)c(C)n(C)c1C` (stereo not given) the survival was 92%. In the case of `CCOc1cccc(C(=O)N(Cc2ccc(C(C)C)cc2)C2CCS(=O)(=O)C2)c1` (stereo not given), the survival is reported as 40% (active). Work on `COc1ccc(-c2noc(CN(C(=O)c3cc(OC)c(OC)cc3OC)C(C)C)n2)cc1` yielded a survival of 74%. `O=C(NC1CCCC1)c1ccc2c(=O)n(Cc3ccccc3)c(SCc3ccccc3)nc2c1` was tested, and the survival was 92%. `CCOC(=O)CNC(=O)CC(c1cc(OC)c(OC)c(OC)c1)N1Cc2ccccc2C1=O` (stereo not given) was tested, and the survival was 47% (active). `Cn1c(=O)c2c(nc(CN3CCN(c4ccccc4F)CC3)n2Cc2ccccc2F)n(C)c1=O` showed a survival of 92%. For `CC(C)c1ccc(S(=O)(=O)NCc2ccc3c(c2)CCN3C(=O)c2ccccc2)cc1`, the survival was 87%. `CC1(C)Cc2ccccc2C(=NCCC(=O)O)N1` showed a survival of 79%. `O=C(Nc1ccc(F)cc1)C1CCN(c2nc3ccccc3n3cccc23)CC1` showed a survival of 75%. With `CCn1c(CNC(=O)C23CC4CC(CC(C4)C2)C3)nnc1SCC(=O)Nc1ccc(C)cc1` the survival was 60%. With `CCc1ccc(C2Sc3ccccc3NC3=C2C(=O)c2ccccc23)cc1` (stereo not given) the survival was 104%. `Cc1cccc(NC(=O)c2ccc3c(O)c(S(=O)(=O)c4ccccc4)c(=O)[nH]c3c2)c1C` was tested, and the survival was 88%. In the case of `CCc1ccc(CNC(=O)Cn2nc(C)c3c(C)n(-c4ccc(C)cc4)nc3c2=O)cc1`, the survival is reported as 79%. In the case of `COc1cc2c(C(=O)N3CCN(c4ccc(C)cc4)C(C)C3)cn(CC(C)C)c(=O)c2cc1OC` (stereo not given), the survival is reported as 47%. With `COc1cccc(NC(=O)N(Cc2cn(C)c3ccccc23)C2CCCCCC2)c1` the survival was -13% (active). Molecule `CC(Sc1oc(-c2ccco2)nc1S(=O)(=O)c1ccc(Br)cc1)c1ccccc1` (stereo not given) has a survival of 70%. `Cc1cccc(CCNC(=O)c2sc3nc4n(c(=O)c3c2C)CCCC4)c1` showed a survival of 85%. For `CCC(Cn1nnc2ccccc2c1=O)NC(=O)Nc1cc(Cl)ccc1OC` (stereo not given), the survival was 71%. In the case of `O=c1oc2c3c(ccc2c2ccccc12)OCN(Cc1ccccc1Cl)C3`, the survival is reported as 68%.
